The values that follow come from PubChem BioAssay (NCATS).

“And” between values parts separate entries of the source, which are not always exact repeats. Equal entries are not always repeated. Records with an inconclusive call do not appear. The source made the active and inactive calls. Unless noted, calls come from the whole dose curve.

Experiment [1] addresses Ubiquitin carboxyl-terminal hydrolase 1 (Homo sapiens) (UniProt O94782). Description: Inhibitors of USP1/UAF1: Pilot qHTS (AID 504865; active = well fitted inhibition curve with a large enough effect; note: nearly all actives have a fitted effect of over 35% in size; note: potency is the fitted concentration of half-maximal effect). The gist of the method: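 Enzyme-free wells gave the negative control, while test wells held 1nM USP1/UAF1 preincubated with compound for 15 min at room temperature. Ub-Rho at 150nM final started the reaction, and fluorescence at 480/540 nm was recorded kinetically.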
For orientation: In qHTS, concentration-response curves come from the screen itself.

Experiment [2] addresses DNA dC->dU-editing enzyme APOBEC-3G (Homo sapiens) (UniProt Q9HC16). Description: qHTS for inhibitors of Vif-A3G interactions: Validation (AID 588379; active = well fitted inhibition curve with a large enough effect; note: 0% is about no effect). A digest of the protocol: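 HeLa cells stably expressing Vif and A3G-eYFP, 700 cells/well, incubated overnight at 37 deg C, then exposed to compound overnight at 37 deg C. Inhibition of Vif-mediated degradation read as increased yellow fluorescence (Ex 488/Em 500-530) by laser-scanning cytometry.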

Experiment [3] addresses Glucocorticoid receptor (Homo sapiens) (UniProt P04150). Description: qHTS assay for small molecule agonists of glucocorticoid receptor signaling (AID 588532; active = well fitted curve in the direction sought with a large enough effect in the signal ratio, with a control signal flat; the % refers to the signal ratio;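 note: 100% = dexamethasone at 0.1 µM and 0% = DMSO only wells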). The following applies: HeLa MMTV-bla, beta-lactamase ratio, agonist, 18 h; stronger effect = higher value; percent of dexamethasone control, DMSO zero. The gist of the method: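 Stimulation of a glucocorticoid response element-driven beta-lactamase gene was measured in HeLa cells. Responses were scaled between DMSO basal and 0.1 uM dexamethasone, then fitted for half-maximal stimulation.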

For experiment [4] the target is unchanged. Description: qHTS assay for small molecule antagonists of glucocorticoid receptor signaling (AID 588533; active = well fitted inhibition curve with a large enough effect in the signal ratio, with a control signal flat, not every such curve was filed as active; the % refers to the signal ratio;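 note: cells stimulated with 2 nM dexamethasone as agonist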; note: potency is the fitted concentration of half-maximal effect). The gist of the method:
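Antagonist-mode qHTS: compound titrations added to GRE-bla HeLa cells, then dexamethasone 2 nM final; 18 h, 37 C. CCF4 FRET fluorescence normalized to dexamethasone and DMSO; IC50 from Hill fit.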

Experiment [5] concerns the target Vitamin D3 receptor (Homo sapiens) (UniProt P11473). Description: qHTS assay for small molecule agonists of vitamin D receptor signaling (AID 588543).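 Note: 0% = DMSO basal and 100% = reference agonist control.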 A digest of the protocol: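 Measured: β-lactamase reporter activity (CCF4, 405 nm excitation, 460/530 nm emission) in HEK293T VDR-UAS-bla cells after 16 h compound exposure at 37 °C. Normalization against 50 nM 1α,25-dihydroxyvitamin D3 and DMSO; Hill-fit EC50.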

Experiment [6] has as its target Estrogen receptor (Homo sapiens) (UniProt P03372). The experiment can be described thus: qHTS assay for small molecule antagonists of estrogen receptor alpha signaling (AID 588513; active = well fitted curve in the direction sought with a large enough effect in the signal ratio, with a control signal flat, not every such curve was filed as active; the % refers to the signal ratio; note: % is set by controls: 0 for no effect and ±100 for the full control effect). The gist of the method:
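Antagonist-mode qHTS in ER-alpha-UAS-bla HEK 293 cells: compound titration, 0.5nM estradiol for 18 h, CCF4 fluorescence, Hill-derived IC50.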

For experiment [7] the target is unchanged. The experiment can be described thus: qHTS assay for small molecule agonists of estrogen receptor alpha signaling (AID 588514).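 Note: 0% = vehicle only and 100% = reference agonist; nearly all actives have a fitted effect of over 70% in size.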 The gist of the method: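 ER-alpha-UAS-bla GripTite HEK 293 cells in medium with 2% charcoal/dextran-treated FBS were treated with compound titrations at 37 C for 18 hrs; beta-lactamase reporter read by CCF4 fluorescence after 2 hrs at RT.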

The target in experiment [8] is Bile acid receptor (Homo sapiens) (UniProt Q96RI1). The experiment can be described thus: qHTS assay for small molecule antagonists of farnesoid X receptor signaling (AID 588526). Note: % is set by controls: 0 for no effect and ±100 for the full control effect. A digest of the protocol:
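Concentration-response titrations were fitted to the Hill equation for half-maximal inhibition and maximal response, with data normalised to 50 uM chenodeoxycholic acid and DMSO control wells. Cells: FXR-UAS-bla HEK293T, dialyzed FBS.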

Experiment [9] in a line: qHTS assay for small molecule antagonists of peroxisome proliferator-activated receptor delta signaling (AID 588535; active = well fitted inhibition curve with a large enough effect in the signal ratio, with a control signal flat, not every such curve was filed as active; the % refers to the signal ratio;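 for max response: cells co-treated with a PPAR-delta agonist as stimulator during compound exposure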). The note with it: HEK293T PPARd-UAS-bla, beta-lactamase FRET ratio, 18 h; 460 nm channel. A digest of the protocol:
(§1)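 GeneBLAzer PPAR-delta-UAS-bla HEK293T cells in medium with 2% charcoal/dextran FBS were preincubated 5 hrs at 37 C, then given compounds, incubated 18 hrs at 37 C, and read by CCF4 beta-lactamase fluorescence; IC50 from Hill fits.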

Experiment [10] concerns the target Peroxisome proliferator-activated receptor delta (Homo sapiens) (UniProt Q03181). Described as above. A digest of the protocol: as §1
Experiment [11] deals with Peroxisome proliferator-activated receptor gamma (Homo sapiens) (UniProt P37231). The experiment can be described thus: qHTS assay for small molecule agonists of peroxisome proliferator-activated receptor gamma signaling (AID 588536; active = well fitted curve in the direction sought with a large enough effect in the signal ratio, with a control signal flat, not every such curve was filed as active; the % refers to the signal ratio;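 note: 0% = DMSO basal wells and 100% = rosiglitazone at 2 µM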). A digest of the protocol:
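Test agents, titrated, stimulated HEK293 UAS-bla cells overnight (16 h, 37 C). Substrate CCF4 was then added for two hours at room temperature before fluorescence reading.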

Experiment [12] addresses Vitamin D3 receptor (Homo sapiens) (UniProt P11473). The experiment can be described thus: qHTS assay for small molecule antagonists of vitamin D receptor signaling (AID 588541).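 Note: receptor activated by calcitriol during compound treatment; series mostly up to about 77 µM; % is set by controls: 0 for no effect and ±100 for the full control effect.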 The gist of the method: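 VDR-UAS-bla HEK293T cells (2000/well, 2% charcoal-stripped FBS) were treated with titrated compounds plus 1-alpha,25-dihydroxyvitamin D3 (50 nM or 3 nM final) for 16 h at 37 C. CCF4 beta-lactamase fluorescence was read; Hill fits gave IC50.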

A short description of experiment [13]: qHTS assay for small molecule agonists of retinoid X receptor alpha signaling (AID 588544). The following applies: HEK293T RXRa-UAS-bla, beta-lactamase reporter, 18 h; 530 nm emission.
For experiment [14], the target named is Peroxisome proliferator-activated receptor gamma (Homo sapiens) (UniProt P37231). The experiment can be described thus: qHTS assay for small molecule antagonists of peroxisome proliferator-activated receptor gamma signaling (AID 588537; active = well fitted inhibition curve with a large enough effect in the signal ratio, with a control signal flat, not every such curve was filed as active; the % refers to the signal ratio;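 note: reporter cells co-stimulated with 50 nM rosiglitazone agonist during compound treatment; % of control where 0% means no effect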). A digest of the protocol: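 PPAR-gamma-UAS-bla HEK293 cells (3000/well, 1% charcoal/dextran-stripped FBS) were preincubated 6-6.5 h at 37 C, given titrated compounds, then stimulated with 50 nM rosiglitazone for 16 h. Beta-lactamase activity was read with CCF4 dye; IC50 came from Hill fits.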

The target in experiment [15] is Androgen receptor (Homo sapiens) (UniProt P10275). Description: qHTS assay for small molecule agonists of androgen receptor signaling (AID 588515; active = well fitted curve in the direction sought with a large enough effect in the signal ratio, with a control signal flat; the % refers to the signal ratio; note: % is set by controls: 0 for no effect and ±100 for the full control effect). The following applies: AR-UAS-bla HEK293, beta-lactamase ratio, agonist 16 h; stronger effect = higher value. The gist of the method:
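EC50 and efficacy came from Hill fits of titrations (up to 92 uM) normalized to 30 nM R1881 as 100% and DMSO as 0%. Compound exposure was 16 h at 37 C on AR-UAS-bla HEK293 cells, with a 405/460/530 nm CCF4 fluorescence read.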

Chain of Glucocorticoid receptor (Homo sapiens) (P04150 whole entry, looked up): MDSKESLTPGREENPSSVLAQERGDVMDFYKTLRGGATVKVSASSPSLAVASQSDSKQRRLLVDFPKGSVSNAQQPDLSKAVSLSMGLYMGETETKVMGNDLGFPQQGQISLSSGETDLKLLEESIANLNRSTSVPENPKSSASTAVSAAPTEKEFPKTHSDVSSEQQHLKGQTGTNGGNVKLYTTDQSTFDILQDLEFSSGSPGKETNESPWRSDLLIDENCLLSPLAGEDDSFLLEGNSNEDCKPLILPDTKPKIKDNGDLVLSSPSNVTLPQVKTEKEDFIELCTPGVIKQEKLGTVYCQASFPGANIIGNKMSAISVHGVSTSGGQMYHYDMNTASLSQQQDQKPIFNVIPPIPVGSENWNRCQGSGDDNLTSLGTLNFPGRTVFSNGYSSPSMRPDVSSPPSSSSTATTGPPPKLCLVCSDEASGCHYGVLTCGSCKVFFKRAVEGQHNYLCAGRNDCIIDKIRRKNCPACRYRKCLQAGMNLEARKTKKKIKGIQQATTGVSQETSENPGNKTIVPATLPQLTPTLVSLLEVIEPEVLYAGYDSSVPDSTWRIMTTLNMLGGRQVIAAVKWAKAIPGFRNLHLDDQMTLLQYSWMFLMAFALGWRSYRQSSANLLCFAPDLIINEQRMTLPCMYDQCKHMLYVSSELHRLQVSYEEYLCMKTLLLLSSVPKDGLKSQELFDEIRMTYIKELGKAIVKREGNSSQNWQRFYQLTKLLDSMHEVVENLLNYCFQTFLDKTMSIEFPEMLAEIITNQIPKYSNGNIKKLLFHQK
Chain of Ubiquitin carboxyl-terminal hydrolase 1 (Homo sapiens) (O94782 whole entry, looked up): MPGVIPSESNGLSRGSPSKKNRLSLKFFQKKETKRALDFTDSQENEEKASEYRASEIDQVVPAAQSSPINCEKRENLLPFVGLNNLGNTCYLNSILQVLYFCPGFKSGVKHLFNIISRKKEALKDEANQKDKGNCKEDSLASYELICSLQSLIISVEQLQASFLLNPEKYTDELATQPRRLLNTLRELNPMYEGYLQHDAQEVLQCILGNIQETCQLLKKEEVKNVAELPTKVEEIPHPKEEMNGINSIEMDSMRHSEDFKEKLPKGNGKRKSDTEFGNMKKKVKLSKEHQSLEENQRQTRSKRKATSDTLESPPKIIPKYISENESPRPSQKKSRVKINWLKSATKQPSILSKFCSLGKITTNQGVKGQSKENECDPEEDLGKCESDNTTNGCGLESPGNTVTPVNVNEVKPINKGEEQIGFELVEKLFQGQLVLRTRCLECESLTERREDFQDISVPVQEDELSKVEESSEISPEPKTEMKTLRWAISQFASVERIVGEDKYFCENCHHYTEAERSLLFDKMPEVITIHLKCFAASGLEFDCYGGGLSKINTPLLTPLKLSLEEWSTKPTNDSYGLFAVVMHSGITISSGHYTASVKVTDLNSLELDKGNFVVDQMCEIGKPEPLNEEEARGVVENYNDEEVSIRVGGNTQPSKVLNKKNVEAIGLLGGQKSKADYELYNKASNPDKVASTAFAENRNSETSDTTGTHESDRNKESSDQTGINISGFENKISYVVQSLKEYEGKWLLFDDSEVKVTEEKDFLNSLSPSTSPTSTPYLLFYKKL
Chain of Bile acid receptor (Homo sapiens) (Q96RI1 whole entry, looked up): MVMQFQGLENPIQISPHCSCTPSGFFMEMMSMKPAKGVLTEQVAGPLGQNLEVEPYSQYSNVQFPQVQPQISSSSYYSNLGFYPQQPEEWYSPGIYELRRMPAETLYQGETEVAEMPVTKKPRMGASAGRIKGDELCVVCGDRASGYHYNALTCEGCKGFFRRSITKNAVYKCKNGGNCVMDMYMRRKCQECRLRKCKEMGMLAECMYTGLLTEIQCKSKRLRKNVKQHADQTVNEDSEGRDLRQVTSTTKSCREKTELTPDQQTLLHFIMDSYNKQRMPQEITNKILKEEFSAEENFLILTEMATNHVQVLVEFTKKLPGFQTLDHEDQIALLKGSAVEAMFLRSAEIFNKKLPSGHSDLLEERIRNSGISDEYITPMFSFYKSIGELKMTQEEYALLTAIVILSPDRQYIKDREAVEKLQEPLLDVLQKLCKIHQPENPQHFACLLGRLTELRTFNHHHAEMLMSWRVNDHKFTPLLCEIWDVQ
Chain of Vitamin D3 receptor (Homo sapiens) (P11473 whole entry, looked up): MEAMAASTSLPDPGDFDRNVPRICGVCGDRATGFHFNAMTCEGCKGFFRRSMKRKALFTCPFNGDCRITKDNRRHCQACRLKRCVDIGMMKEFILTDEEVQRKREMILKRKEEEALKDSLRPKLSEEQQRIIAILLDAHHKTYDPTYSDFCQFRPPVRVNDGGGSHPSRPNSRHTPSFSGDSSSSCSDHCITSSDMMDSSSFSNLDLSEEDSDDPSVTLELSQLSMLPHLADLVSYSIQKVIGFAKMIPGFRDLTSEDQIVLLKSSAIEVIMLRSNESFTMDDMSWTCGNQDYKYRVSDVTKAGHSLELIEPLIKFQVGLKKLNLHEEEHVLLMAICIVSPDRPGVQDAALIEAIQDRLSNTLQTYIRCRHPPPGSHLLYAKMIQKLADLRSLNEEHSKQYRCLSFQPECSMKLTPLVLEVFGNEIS
Chain of Estrogen receptor (Homo sapiens) (P03372 whole entry, looked up): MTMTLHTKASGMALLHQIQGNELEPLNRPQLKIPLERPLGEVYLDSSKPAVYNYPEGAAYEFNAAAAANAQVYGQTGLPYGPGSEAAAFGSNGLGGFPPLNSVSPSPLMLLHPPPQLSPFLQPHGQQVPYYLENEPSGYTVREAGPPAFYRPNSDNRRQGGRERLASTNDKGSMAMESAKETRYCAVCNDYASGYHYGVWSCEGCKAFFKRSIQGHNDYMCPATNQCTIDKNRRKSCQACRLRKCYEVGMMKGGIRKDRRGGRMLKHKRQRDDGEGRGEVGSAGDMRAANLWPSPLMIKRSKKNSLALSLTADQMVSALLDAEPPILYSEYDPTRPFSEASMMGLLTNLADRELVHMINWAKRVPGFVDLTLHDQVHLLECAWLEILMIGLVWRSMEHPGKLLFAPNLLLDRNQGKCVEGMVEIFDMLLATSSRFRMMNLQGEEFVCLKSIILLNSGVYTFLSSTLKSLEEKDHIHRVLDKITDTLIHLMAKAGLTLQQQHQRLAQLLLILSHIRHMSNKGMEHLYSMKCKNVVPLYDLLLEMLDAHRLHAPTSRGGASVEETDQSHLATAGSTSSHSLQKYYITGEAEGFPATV
Chain of Peroxisome proliferator-activated receptor delta (Homo sapiens) (Q03181 whole entry, looked up): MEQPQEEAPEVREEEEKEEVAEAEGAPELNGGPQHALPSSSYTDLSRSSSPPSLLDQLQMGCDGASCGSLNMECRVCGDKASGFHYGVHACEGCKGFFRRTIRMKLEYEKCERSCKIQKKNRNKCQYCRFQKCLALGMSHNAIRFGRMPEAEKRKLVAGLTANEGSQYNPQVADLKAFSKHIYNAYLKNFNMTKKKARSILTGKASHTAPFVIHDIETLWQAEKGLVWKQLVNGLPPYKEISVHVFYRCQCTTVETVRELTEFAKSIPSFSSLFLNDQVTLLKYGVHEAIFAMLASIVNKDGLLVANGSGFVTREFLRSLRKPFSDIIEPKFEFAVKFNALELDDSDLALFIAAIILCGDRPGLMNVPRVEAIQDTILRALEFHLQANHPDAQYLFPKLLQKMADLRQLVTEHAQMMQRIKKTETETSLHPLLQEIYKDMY
Chain of Peroxisome proliferator-activated receptor gamma (Homo sapiens) (P37231 whole entry, looked up): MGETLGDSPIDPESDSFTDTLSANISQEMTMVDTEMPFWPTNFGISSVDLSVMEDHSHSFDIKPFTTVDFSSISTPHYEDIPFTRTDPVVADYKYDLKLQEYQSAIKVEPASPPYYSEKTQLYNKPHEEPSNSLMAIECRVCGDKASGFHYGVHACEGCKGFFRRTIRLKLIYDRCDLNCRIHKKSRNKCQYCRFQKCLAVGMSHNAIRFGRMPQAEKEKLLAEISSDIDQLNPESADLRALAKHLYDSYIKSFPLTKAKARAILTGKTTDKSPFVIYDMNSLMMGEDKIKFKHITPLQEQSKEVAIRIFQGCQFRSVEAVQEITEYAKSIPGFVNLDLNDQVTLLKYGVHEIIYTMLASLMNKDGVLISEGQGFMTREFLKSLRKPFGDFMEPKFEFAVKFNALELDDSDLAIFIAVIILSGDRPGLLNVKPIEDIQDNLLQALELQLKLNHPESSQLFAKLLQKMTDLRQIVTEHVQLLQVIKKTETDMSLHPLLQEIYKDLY
Chain of DNA dC->dU-editing enzyme APOBEC-3G (Homo sapiens) (Q9HC16 whole entry, looked up): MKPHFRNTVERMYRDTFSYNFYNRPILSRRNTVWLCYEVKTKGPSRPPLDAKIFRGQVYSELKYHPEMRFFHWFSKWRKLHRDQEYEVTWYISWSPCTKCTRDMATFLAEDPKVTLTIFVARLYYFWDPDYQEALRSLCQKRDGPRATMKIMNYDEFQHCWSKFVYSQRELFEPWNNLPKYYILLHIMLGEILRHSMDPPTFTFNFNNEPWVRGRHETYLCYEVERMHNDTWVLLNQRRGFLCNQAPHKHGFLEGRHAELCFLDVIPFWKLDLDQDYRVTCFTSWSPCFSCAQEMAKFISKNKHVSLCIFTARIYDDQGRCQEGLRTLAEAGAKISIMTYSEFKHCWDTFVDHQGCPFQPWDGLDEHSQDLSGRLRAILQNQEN

For `C[C@H]1O[C@@H](O[C@H]2[C@@H](O)C[C@H](O[C@H]3[C@@H](O)C[C@H](O[C@H]4CC[C@@]5(C)[C@H](CC[C@@H]6[C@@H]5C[C@@H](O)[C@]5(C)[C@@H](C7=CC(=O)OC7)CC[C@]65O)C4)O[C@@H]3C)O[C@@H]2C)C[C@H](O)[C@@H]1O`, the Potency result in experiment [1] is “inactive”. Further, the result in experiment [2] and in experiment [5] was inactive. Besides, in experiment [3], the activation is -7.98% (inactive). For the same compound, in [4], the Potency was 1 µM (active) and 562 nM (active).
Consider `CC(C)O`, for which the Potency entry in experiment [1], in experiment [6] and in experiment [7] was “inactive” in each case. The call in experiment [8], in [10], in experiment [11], in experiment [12] and in experiment [5] was inactive. The max response in experiment [9] was 15.2%; in experiment [13] it was -10.8%.
Regarding `Nc1ncnc2c1ncn2[C@H]1CC[C@@H](CO)O1`, the Potency entry in [1], in experiment [6] and in experiment [7] was “inactive” each time. For the same compound, the call in experiment [8], in experiment [10], in experiment [11], in experiment [14], in experiment [12] and in [5] was inactive. The max response in [9] is -13.3% and 61.6%; in [13] it was 11.3% and 13.8%.
Regarding `Cc1cc(-c2ccc(N=Nc3ccc4c(S(=O)(=O)O)cc(S(=O)(=O)O)c(N)c4c3O)c(C)c2)ccc1N=Nc1ccc2c(S(=O)(=O)O)cc(S(=O)(=O)O)c(N)c2c1O`, the Potency in experiment [1] is 11.2 µM (active) and 25.1 µM (active). Also, the compound was called inactive in experiment [2].
For `O=C1CCC(=O)N1CO`, the Potency result in experiment [1] is “inactive”.
Regarding `CC(C)(C)CC(C)(C)c1ccc(OCCO)cc1`, the Potency entry in experiment [1], in experiment [6] and in [7] was “inactive” in each case. Moreover, the activation in [15] is -21% (inactive); in experiment [3], 12% (inactive). In addition, the compound was classed as inactive in [11], in [14], in [12] and in experiment [5]. Further, the max response in experiment [13] was 19.7%.
With `NCC[C@H](O)C(=O)N[C@@H]1C[C@H](N)[C@@H](O[C@H]2O[C@H](CN)CC[C@H]2N)[C@H](O)[C@H]1O[C@H]1O[C@H](CO)[C@@H](O)[C@H](N)[C@H]1O`, in experiment [1], the Potency result was “inactive”.
`OCl`: the Potency entry in [1], in experiment [6] and in [7] was “inactive” throughout. Besides, the compound was classed as inactive in experiment [8], in experiment [10], in experiment [11], in experiment [12] and in [5]. Also, the activation in experiment [3] was -3.26% (inactive). Besides, the results for the max response in experiment [9] and in experiment [13] were -10.3% and -6.54%, respectively.
For `CC[C@H]1OC(=O)[C@H](C)[C@@H](O[C@H]2C[C@@](C)(OC)[C@@H](O)[C@H](C)O2)[C@H](C)[C@@H](O[C@@H]2O[C@H](C)C[C@H](N(C)C)[C@H]2O)[C@](C)(O)C[C@@H](C)CN(C)[C@H](C)[C@@H](O)[C@]1(C)O`, the Potency entry in experiment [1], in [6] and in [7] was “inactive” each time. Besides, the outcome in [11], in [14], in experiment [12] and in experiment [5] was inactive.
On to `O=P(O)(O)O`, for which the Potency entry in experiment [1] and in experiment [4] was “inactive” each time. For the same compound, the compound was called inactive in [8], in experiment [11], in experiment [14], in experiment [12] and in experiment [5]. Also, in experiment [3], the activation is -2.92% (inactive). Moreover, the max response in experiment [13] is -7.11%.
With `O=C(OCc1ccccc1)c1ccc(O)cc1`, the Potency result in experiment [4] was “inactive”. Moreover, the compound was called inactive in experiment [11] and in experiment [14].
For the compound `C/C=C/C=C/C(=O)O`, in [1], the Potency result is “inactive”. Also, the max response is 0.118% in experiment [9] and -7.77% in [13]. The outcome in experiment [10], in experiment [11], in experiment [12] and in experiment [5] was inactive.
Turning to `C=C1C(CCl)(CCl)C2(Cl)C(Cl)C(Cl)C1(Cl)C2(Cl)Cl` (stereo not drawn), the activation in [15] is -14.5% (inactive).
Turning to `O=c1n(CC2CO2)c(=O)n(CC2CO2)c(=O)n1CC1CO1` (stereo not drawn), the Potency result in experiment [1], in [6] and in experiment [4] was “inactive” throughout. For the same compound, in [3], the activation was -4.93% (inactive). For the same compound, the call in [5] was inactive.
